KB-V1 MDR tox = KB-V1 MDR subline cytotoxicity. KB-V1 MDR cells viability, CellTiter-Glo, 72 h. Potency, µM (doses to about 46.1 µM), hits mostly cytotoxic. 400,000 compounds, 3.4% hits. AID 1347076; note: % is set by controls: 0 for no effect and ±100 for the full control effect; nearly all actives have a fitted effect of over 60% in size
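KB-V1, DMEM (no phenol red) + 10% FBS; cpd pin-transferred, titration series; 72 h, 37 degrees C; CellTiter-Glo, luminescence. Data normalized, curve-fit.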
SW480 rereplic = induces DNA re-replication in SW480 colon adenocarcinoma cells; Potency, µM (top dose mostly 46.1 µM), inactives show top-dose re-replication activation, most hits filed as activators; 340,000 compounds, 1.8% hits; SW480 DNA re-replication, Hoechst DNA content imaging, 48 h; note: % of control where 0% means no effect; nearly all actives have a fitted effect of over 55% in size
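Image-based read-out: total Hoechst fluorescence of nuclei (405 nm excitation, 500-530 nm emission), with hits raising the fraction of high-intensity nuclei. SW480 colon cells incubated 48 hr with compounds at 37 C.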
PINK1 modulator = PINK1 expression modulation | Potency, µM (top dose mostly 76.6 µM), for the others: top-dose activation (PINK1 increase), hits mostly activators | PINK1 immunofluorescence, high-content cytometry, 24 h | 410,000 compounds, 0.2% hits; active = well fitted activation curve with a large enough effect; inconclusive = small, poorly fitted or top-dose-only effect; cell line not stated here; note: % of control where 0% means no effect; nearly all actives have a fitted effect of over 65% in size
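Decision-based qHTS: stable cells, 24 h exposure to five compound concentrations, CCCP as control. Fixed cells stained for PINK1 plus nuclear, mitochondrial and cell markers, cytometer read.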
KB-3-1 cytotox = kills parental KB-3-1 adenocarcinoma cells. KB-3-1 viability, CellTiter-Glo ATP luminescence, 72 h. Potency, µM (highest dose often 46.1 µM), hits mostly cytotoxic. 400,000 compounds, 1.4% hits; note: % is set by controls: 0 for no effect and ±100 for the full control effect; nearly all actives have a fitted effect of over 60% in size
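Viability of parental KB-3-1 cells, measured by CellTiter-Glo luminescence, followed a 72 h incubation at 37 °C with pinned compounds in phenol-red-free DMEM containing 10% FBS.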
MCF10A rerep = inducers of DNA re-replication in MCF 10A breast cells. AID 624296. MCF 10A DNA re-replication, Hoechst nuclear intensity, 48 h. 350,000 compounds, 2.9% hits. Potency, µM (series often up to 46.1 µM), inactives show at the top dose activity, positive = re-replication, usual class: activators; note: % of control where 0% means no effect; nearly all actives have a fitted effect of over 50% in size
* hit, by the source's call; i = inactive; ? = inconclusive; . = no result given; [ ] = another dose, or the depositor's remark. Shown are actives, neighbours in structure and some others; about 6.7% of the full set was active somewhere. Unless noted, calls come from the whole dose curve; as a rule, active = well fitted curve in the direction sought with a large enough effect; inconclusive = small, poorly fitted or top-dose-only effect, or another doubt; inactive = no such curve, though single readings can be large; an effect the other way counts as inactive or inconclusive. Potency is the fitted concentration of half-maximal effect.

SMILES	KB-V1 MDR tox	SW480 rereplic	PINK1 modulator	KB-3-1 cytotox	MCF10A rerep
Cc1cccc(N2CCN(C(=O)c3ccc4ccccc4c3)CC2C)c1 (configuration not stated)	?	11%	27%	?	?
CCc1cc(=O)oc2cc(OCC(=O)NCc3ccccn3)ccc12	i	12µM*	3%	i	?
CCOc1ccc(C2c3cc(OC)c(OC)cc3CC(=O)N2c2ccc(OC)cc2)cc1 (configuration not stated)	?	15µM*	13%[38.3 µM]	18µM*	124%
O=C(CSc1nnc(-c2cccs2)o1)c1cccs1	i	?	.	i	3.7µM*
CC(C)C[C@@H]1CC2=C(C(=O)OC(C)(C)O2)[C@H](CCc2ccccc2)O1	?	.	?	i	.
Nn1c(SCc2c(F)cccc2F)nnc1-c1ccccn1	i	7.3µM*	-1%	i	2%
O=C(Nc1ccc2c(c1)OCO2)c1ccc2c(c1)OCO2	i	0%	-1%	i	0%
CCOC(=O)c1nc(Nc2ccc(C)cc2)c2ccccc2n1	?	?	-1%	i	1%
COc1cc(/C=N/O)c(Br)cc1OCC(=O)Nc1ccccc1C	8.2µM*	?	7%	i	-52%
CC1CC(NC(=O)c2cc3c(=O)n4ccccc4nc3n2C)CC(C)(C)C1 (configuration not stated)	?	10µM*	2%	i	10µM*
COc1cc2c(cc1OC)CN(c1nc(CN3CCCCC3)nc3sc4c(c13)CCCC4)CC2	i	?	1%	i	?
CCN(CC)C(=O)CSc1nnc(COc2ccc(OC)cc2)n1N	i	-1%	1%	i	-4%
CC1=C(C(=O)OCc2ccccc2)C(c2ccc(N(C)C)cc2)NC(=O)N1 (configuration not stated)	?	?	.	i	?
Cc1cc(NCCCn2ccnc2)n2nc(C)c(-c3ccccc3)c2n1	?	0%	-3%[38.3 µM]	i	0%
COc1cccc(-c2csc3ncnc(Sc4nnnn4C)c23)c1	?	0.33µM*	4%	?	?
Cc1cc(C(=O)NCC2CCC3(CCN(Cc4ccc(-c5ccccc5)cc4)CC3)O2)n(C)n1 (configuration not stated)	.	.	1%	.	.
CCN(c1ccc(OC)cc1)S(=O)(=O)c1c(C(=O)N2CCCCCC2)c(C)n(C)c1C	i	.	0%	i	.
COc1ccc(C=C2NC(=O)NC2=O)cc1O	i	.	-1%	i	.
CCN(CC)S(=O)(=O)c1cccc(C(=O)/C=C2/N(C)c3ccccc3C2(C)C)c1	i	21µM*	1%	i	18µM*
COc1cc(C(=O)N/N=C/c2cc([N+](=O)[O-])cs2)cc(OC)c1OC	1.2µM*	?	7%	?	5.8µM*
CN(CC(=O)Nc1ccc(Cl)cc1)CC(=O)N1CCc2ccccc21	i	.	0%	?	.
O=C(CSc1ccc2ccccc2n1)N1CCC(c2noc3ccc(F)cc23)CC1	9.2µM*	9%	4%[38.3 µM]	i	?
COc1ccccc1OCc1ccc(C(=O)N2N=C(C(F)F)CC2(O)C(F)F)o1 (configuration not stated)	16µM*	10%	5%	i	?
CCOCCCNC(=O)c1[nH]c2cc(C)ccc2c1Sc1ccc(Cl)cc1	i	.	4%	i	.
CC(=O)NNc1nc(-c2ccccc2)c2cc(Cl)ccc2n1	i	.	1%	i	.
SMILES	KB-V1 MDR tox	SW480 rereplic	PINK1 modulator	KB-3-1 cytotox	MCF10A rerep
Oc1ccc(C(=S)N2CCCCC2)cc1Cl	18µM*	3%	2%[38.3 µM]	i	15%
O=C(Cc1ccc(F)cc1)Nc1cccc(-c2cn3c(n2)SCC3)c1	18µM*	-2%	2%	i	12%
O=c1c2ccccc2oc2ccc(NCCCN3CCOCC3)cc12	?	2%	1%	i	-14%
CN(C)c1ccc(/C=C2\C=Cc3cc([N+](=O)[O-])ccc32)cc1	i	.	1%	?	.
Cc1ccc(C(=O)Nc2nc3ccc(S(=O)(=O)N4CCCC4)cc3s2)cc1	i	.	-1%	i	.
COc1cc(C(=O)/C=C/c2cccnc2)ccc1O	?	16µM*	-1%	?	5.8µM*
CSC1=NC(=O)/C(=C\c2cccc3ccccc23)S1	?	4%	0%	i	15µM*
Cc1oncc1C(=S)Nc1ccccc1	i	6.5µM*	?	i	8.2µM*
O=Cc1ccc(N2N=C(c3ccccc3)CC2c2ccccc2)cc1 (configuration not stated)	i	?	0%	i	?
O=c1c2cnn(-c3ccccc3)c2nc(-c2ccco2)n1-c1ccccc1	5.2µM*	-1%	0%[38.3 µM]	15µM*	?
Cc1cccc2c1Sc1ccc(Cl)cc1CC2N1CCNCC1 (configuration not stated)	?	29%	-1%	?	12µM*
CN1CCN(c2ccccc2NC(=O)c2ccc(-c3cccc([N+](=O)[O-])c3)o2)CC1	i	?	3%	i	?
CNC(=O)C1CC(=O)N(CCc2ccc(OC)c(OC)c2)C(=Nc2ccc(F)cc2)S1 (configuration not stated)	i	?	-1%	i	11%
CC(C)(C)C(=O)/C(C#N)=C/c1cccs1	i	-1%	3%	i	-5%
CC1CC(C)CN(c2ccc(-n3cnnn3)cc2[N+](=O)[O-])C1 (configuration not stated)	?	2%	2%	5.2µM*	-2%
COc1cc(-c2cc(C(=O)Nc3ccccc3N3CCOCC3)c3ccccc3n2)cc(OC)c1OC	9.2µM*	2%	3%	i	?
c1coc(-c2nnc(SCc3nc4ccccc4[nH]3)o2)c1	15µM*	-1%	5%[38.3 µM]	?	5%
Cc1cc(=O)n2nc(N3CCC(C(=O)NCc4cccc(Cl)c4)CC3)sc2n1	?	-15%	0%	i	-1%
CC(=O)Nc1cccc(-c2ccnc3c2CC(C)(C(=O)Nc2cccc(Oc4ccccc4)c2)O3)c1 (configuration not stated)	21µM*	.	4%	?	.
Cc1nn(CCCC(=O)Nc2cnn(Cc3ccc(F)cc3)c2)c(C)c1[N+](=O)[O-]	i	-2%	0%	i	-2%
COc1ccc(OC)c(S(=O)(=O)Nc2ccc(-c3ccc4nncn4n3)cc2)c1	i	8%	0%	18µM*	?
COc1ccc(Br)cc1/C=N/NC(=O)c1ccc(COc2ccc3c(c2)CCC3)o1	i	18%	7%	i	12µM*
COc1ccc(/C=N\NC(=O)c2cc3c(ccc4ccccc43)o2)cc1O	i	?	5%	?	12µM*

Source: PubChem BioAssay
